Measurements taken from PubChem BioAssay (Tox21).
“And” between values parts separate entries of the source, which are not always exact repeats. Equal entries are not always repeated. Records with an inconclusive call do not appear. Where a call stands in place of a potency, no number is given. The source made the active and inactive calls. Calls follow the shape of the dose curve; as a rule, active = well fitted activation curve with a large enough effect in the repeat runs; inconclusive = weak or mixed curves, or effect the other way; inactive = no such curve, though single readings can be large or run the other way.

experiment: qHTS assay to identify small molecule agonists of the estrogen related receptor signaling pathway with the pleiotropic PPARgamma coactivator (PGC) from Tox21 10K library (AID 1224842); details: PGC/ERR reporter cell line, luciferase ONE-Glo, 18 h; series mostly up to 92.4 µM; also: nearly all actives have a fitted effect of over 15% in size
Method in brief: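 PGC/ERR reporter cell line, 2,000 cells per well, incubated 6 h at 37 C before 23 nL compound in DMSO was added. After 18 h at 37 C, One-Glo luminescence read following 30 min at room temperature.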
Potency is read from the fitted curve at half-maximal effect.

| SMILES | Potency |
| --- | --- |
| C#CCOS(=O)OC1CCCCC1Oc1ccc(C(C)(C)C)cc1 (stereo not given) | inactive |
| C1=Cc2cccc3cccc1c23 | inactive |
| CCCCN(CC)c1c([N+](=O)[O-])cc(C(F)(F)F)cc1[N+](=O)[O-] | inactive |
| CCOC(=S)S | inactive |
| Cc1ccc2c(c1N)C(=O)c1ccccc1C2=O | 19.1 µM (active) and 9.69 µM (active) |
| NNC(=S)NN | inactive |
| O=C(Nc1ccc(Br)cc1)c1cc(Br)cc(Br)c1O | inactive |
| CCOCN(C(=O)CCl)c1c(C)cccc1CC | inactive |
| O=P(Oc1ccccc1)(Oc1ccccc1)Oc1ccccc1 | inactive |
| c1ccc(NNc2ccccc2)cc1 | inactive |
| ClC1C(Cl)C(Cl)C(Cl)C(Cl)C1Cl (stereo not given) | inactive |
| CCC(C)c1cc([N+](=O)[O-])cc([N+](=O)[O-])c1O (stereo not given) | inactive |
| CC(C)c1ccc(CO)cc1 | inactive |
| CCCCC(CC)COC(=O)Cl (stereo not given) | inactive |
| Oc1cc(Cl)ccc1Oc1ccc(Cl)cc1Cl | inactive |
